Reference: PubChem BioAssay (NCATS)
Results filed as inconclusive are left out. The source made the active and inactive calls. Calls follow the shape of the dose curve; as a rule, active = well fitted inhibition curve with a large enough effect; inconclusive = small, poorly fitted or top-dose-only effect; inactive = flat fitted curve, though single readings scatter.

Experiments:
Experiment in all cases: qHTS profiling for inhibitors of Plasmodium falciparum proliferation (AID 504749); also: nearly all actives have a fitted effect of over 60% in size
3D7 = settings: P. falciparum in erythrocytes, SYBR Green DNA, 72 h; series mostly up to 28.7 µM
How it was run: (§1)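 SYBR Green fluorescence (ex 485 nm, em 535 nm) reports parasite DNA after 72 h compound exposure of infected red cells at 0.3% parasitemia, 2.5% hematocrit; signal normalized to 0.29 uM artemisinin and vehicle wells.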

AA1029 = settings: P. falciparum in erythrocytes, SYBR Green DNA, 72 h; series mostly up to 28.7 µM
How it was run: as §1

AS120 = settings: P. falciparum in erythrocytes, SYBR Green DNA, 72 h; series mostly up to 28.7 µM
How it was run: as §1

ATS189 = settings: P. falciparum in erythrocytes, SYBR Green DNA, 72 h; series mostly up to 28.7 µM
How it was run: as §1

ATS95 = settings: P. falciparum in erythrocytes, SYBR Green DNA, 72 h; series mostly up to 28.7 µM
How it was run: as §1

CP194 = settings: P. falciparum in erythrocytes, SYBR Green DNA, 72 h; series mostly up to 28.7 µM
How it was run: as §1

CP201 = settings: P. falciparum in erythrocytes, SYBR Green DNA, 72 h; series mostly up to 28.7 µM
How it was run: as §1

CP203 = settings: P. falciparum in erythrocytes, SYBR Green DNA, 72 h; series mostly up to 28.7 µM
How it was run: as §1

CP211 = settings: P. falciparum in erythrocytes, SYBR Green DNA, 72 h; series mostly up to 28.7 µM
How it was run: as §1

CP247 = settings: P. falciparum in erythrocytes, SYBR Green DNA, 72 h; series mostly up to 28.7 µM
How it was run: as §1

CP250 = settings: P. falciparum in erythrocytes, SYBR Green DNA, 72 h; series mostly up to 12.8 µM
How it was run: as §1

CP252 = settings: P. falciparum in erythrocytes, SYBR Green DNA, 72 h; series mostly up to 12.8 µM
How it was run: as §1

CP256 = settings: P. falciparum in erythrocytes, SYBR Green DNA, 72 h; series mostly up to 28.7 µM
How it was run: as §1

CP262 = settings: P. falciparum in erythrocytes, SYBR Green DNA, 72 h; series mostly up to 28.7 µM
How it was run: as §1

CP265 = settings: P. falciparum in erythrocytes, SYBR Green DNA, 72 h; series mostly up to 12.8 µM
How it was run: as §1

CP325 = settings: P. falciparum in erythrocytes, SYBR Green DNA, 72 h; series mostly up to 28.7 µM
How it was run: as §1

CP329 = settings: P. falciparum in erythrocytes, SYBR Green DNA, 72 h; series mostly up to 28.7 µM
How it was run: as §1

DIV30 = settings: P. falciparum in erythrocytes, SYBR Green DNA, 72 h; series mostly up to 28.7 µM
How it was run: as §1

N140 = settings: P. falciparum in erythrocytes, SYBR Green DNA, 72 h; series mostly up to 28.7 µM
How it was run: as §1

TAB109 = settings: P. falciparum in erythrocytes, SYBR Green DNA, 72 h; series mostly up to 12.8 µM
How it was run: as §1

Measured: Potency

C[C@]12CC[C@H](OS(=O)(=O)O)CC1=CCC1C2CC[C@]2(C)C(=O)CC[C@@H]12 (stereo not given in full)
inactive: all assays above
